Vaccinia mCherry: inhibitors of vaccinia virus infection (mCherry reporter signal) | AID 720579 | Vaccinia virus mCherry reporter infection, fluorescence | hit rate 0.63% among 310,000 | Potency, µM (series often up to 36.5 µM), hits mostly inhibitors; calls by dose curve; tested in A549 cells; note: nearly all actives have a fitted effect of over 35% in size
FMDV inh: blocks foot and mouth disease virus; FMDV antiviral cell-based qHTS; Potency, µM (top dose mostly 57.9 µM), hits mostly inhibitors; hit rate 1.2% among 410,000; calls by dose curve; tested in HEK293T cells; note: read-out not given here; nearly all actives have a fitted effect of over 45% in size
Sm TGR inh: blocks Schistosoma mansoni thioredoxin glutathione reductase. purified TGR, DTNB reduction, TNB absorbance 405 nm. AID 485364. Q962Y6. hit rate 3% among 360,000. Potency, µM (highest dose often 114 µM), usual class: inhibitors; note: nearly all actives have a fitted effect of over 60% in size
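First, TGR (20 nM dispensed) and NADPH were mixed with compound. Second, a 15 min room-temperature incubation followed. Third, further NADPH and then DTNB were added to start the reaction. Finally, TNB absorbance was monitored kinetically.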
HCV inh: inhibitors of hepatitis C virus infection; Potency, µM (highest dose often 41.8 µM), most hits filed as inhibitors; Huh7.5.1 HCVcc-Cre infection, luciferase reporter, 44 h; hit rate 3.4% among 340,000
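After 44 h co-culture of compound, cells and HCVcc-Cre (~0.5 moi), substrate is added for 15 min at room temperature and luciferase measured over 15 sec. Cells were seeded at 1,000/well and pre-cultured 4 h.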
Vaccinia Venus: inhibitors of vaccinia virus (Venus reporter); Vaccinia virus Venus reporter expression, fluorescence; Potency, µM (highest dose often 36.5 µM), most hits filed as inhibitors; hit rate 0.46% among 330,000; calls by dose curve; tested in A549 cells; note: nearly all actives have a fitted effect of over 30% in size
HCMV antiviral: blocks human cytomegalovirus replication; HFF cells, HCMV-luciferase reporter, 72 h; stronger effect = lower value; AID 1259415; activity change, negative = inhibition, % at 57.5 µM; hit rate 4.5% among 410,000; in the data active = activity change below about -60%; inconclusive = no clear call, values can overlap the other calls; inactive = above about -39%
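Steps: HFFs plated, 16 h 37C; compounds added; HCMV-luciferase added to MOI 1 PFU/cell; 72 h 37C; OneGlo reagent, 5 min room temperature; luminescence read, normalized to controls.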
Large screens that a line does not name were inactive; ! = not active in a repeat. A selection: hits, their analogues and other compounds. The true share with any hit is near 9.3%. Unless noted, calls come from the whole dose curve; as a rule, active = well fitted curve in the direction sought with a large enough effect; inconclusive = small, poorly fitted or top-dose-only effect, or another doubt; inactive = no such curve, though single readings can be large; an effect the other way counts as inactive or inconclusive.

CCCCCCCCCC[N+](C)(C)CC/C=C1/c2ccccc2Sc2ccc(Cl)cc21	Vaccinia mCherry inconclusive, FMDV inh inconclusive, Sm TGR inh 17.8µM, HCV inh inconclusive, Vaccinia Venus 11.2µM (no result: HCMV antiviral)
Cc1ccc(C2(C(F)(F)F)NC(=O)N3CCCN=C3S2)cc1 (stereo unspecified)	none (no result: FMDV inh)
Nc1ccccc1C(=O)NCCCN1CCOCC1	HCMV antiviral -104.5
Cc1ccc(NC(=S)N(CCCN2CCOCC2)Cc2ccccn2)cc1	none
COc1ccc(OC)c(-c2nc(C(=O)NCC3CCCO3)cc3c2[nH]c2ccccc23)c1 (stereo unspecified)	HCV inh 10µM
Cc1ccc(CCNC(=O)c2cc3cc(S(=O)(=O)N4CCCCC4)ccc3n2C)cc1	Vaccinia mCherry inconclusive, FMDV inh inconclusive, Vaccinia Venus inconclusive (no result: HCV inh)
COc1ccc(NC(=O)CCSc2nc(-c3ccco3)cc(C(F)(F)F)n2)cc1OC	none (no result: HCV inh)
CCOc1ccccc1C(=O)Nc1cnn(Cc2ccc(F)cc2)c1	Vaccinia mCherry inconclusive, HCV inh inconclusive, HCMV antiviral -63.4
O=C(Nc1scc(-c2ccc(Br)cc2)c1C(=O)O)c1ccccc1F	none (no result: Sm TGR inh)
CCCc1nc2ccccc2n1CC(O)COc1ccc(NC(C)=O)cc1 (stereo unspecified)	none (no result: Sm TGR inh)
C=CCn1c(O)c(C(C)=NCCN2CCCCC2)c(=O)[nH]c1=O	Sm TGR inh 14µM (no result: Vaccinia mCherry, Vaccinia Venus)
O=C1CC(NC23CC4CC(CC(C4)C2)C3)C(=O)N1c1ccc2c(c1)OCO2 (stereo unspecified)	Sm TGR inh 45µM
CN(C)CCCNc1ncnc2sc(-c3ccccc3)cc12	HCV inh inconclusive (no result: Vaccinia mCherry, Vaccinia Venus)
C=CC[C@@H](CC(=O)N[C@H](CO)Cc1ccccc1)C(=O)N[C@H](C)COC(=O)[C@@H](CC=C)CC(=O)OC(C)(C)C	none (no result: Sm TGR inh)
Cc1ccc2sc(N(CCCN(C)C)C(=O)c3nc4ccccc4s3)nc2c1C	Vaccinia mCherry inconclusive, HCV inh inconclusive
CC1(C(=O)O)CCN1C(=O)c1ccccc1F (stereo unspecified)	FMDV inh 5µM (no result: Sm TGR inh, HCV inh)
COc1cccc(NC(=O)CN(c2cccc(F)c2)S(C)(=O)=O)c1	HCV inh 8.91µM (no result: FMDV inh)
CCCCCCc1ccc(-c2ccc(C#N)cc2)cc1	none (no result: Vaccinia mCherry, FMDV inh, Sm TGR inh, HCV inh, Vaccinia Venus)
CCOC(=O)N1CCN(C(=O)c2ccc3nc(C)sc3c2)CC1	none
COc1ccccc1NS(=O)(=O)c1cccc(NC(=O)C2CC(=O)N(Cc3ccccc3)C2)c1 (stereo unspecified)	HCV inh 14µM
COc1cc(C(=O)O/N=C2/C=CC(=O)C(C)=C2C)cc(OC)c1OC	FMDV inh inconclusive, HCMV antiviral -105.2 (no result: Vaccinia mCherry)
CCC(C)(C(=O)NC1CCCC1)N(C(=O)c1cnccn1)c1ccccc1 (stereo unspecified)	none
COCCC(=O)N1CCC(Oc2ccc(C(=O)N(C)Cc3cc(C)no3)cc2)CC1	none
CS(=O)(=O)N1CCN(c2ccc([N+](=O)[O-])c(NCc3ccc(Cl)cc3)c2)CC1	Vaccinia mCherry inconclusive, HCV inh inconclusive, Vaccinia Venus inconclusive, HCMV antiviral inconclusive
COCCn1c(SCC(=O)c2c(C)[nH]c3ccccc23)nc2cc(C(=O)NC(C)C)ccc2c1=O	Sm TGR inh 35µM (no result: HCV inh)
O=C(CSCc1ccccc1Cl)NN1C(=O)c2ccccc2C1=O	none
O=C1/C(=C\c2ccc(Cl)cc2)CCC1CNc1ccc(Cl)cc1 (stereo unspecified)	HCV inh inconclusive (no result: Sm TGR inh)
Cc1cc(NC(=O)c2cccs2)n(-c2nc3ccccc3[nH]2)n1	Vaccinia mCherry inconclusive, FMDV inh inconclusive, HCV inh inconclusive, HCMV antiviral inconclusive (no result: Sm TGR inh)
Cc1ccc(NC(=O)Cn2c(O)c(N=NC(=O)c3ccncc3)c3ccccc32)cc1	none (no result: HCMV antiviral)
COc1cc(NCCC(=O)c2cccs2)c(OC)cc1Cl	Sm TGR inh 1.3µM
O=C(CSc1nccn1Cc1ccc(Cl)cc1)NC1CCCC1	HCMV antiviral -63 (no result: HCV inh)
O=C(NNS(=O)(=O)c1ccc(Cl)cc1)NC1CCCCC1	none (no result: Vaccinia mCherry)
CCCC(=O)NC(=S)Nc1ccc(N2CCOCC2)c(Cl)c1	none (no result: Vaccinia mCherry, Vaccinia Venus)
CC1(C)CC(=O)C(C=NCCN2CCN(C3CC(=O)N(c4ccc(Cl)c(Cl)c4)C3=O)CC2)=C(O)C1 (stereo unspecified)	FMDV inh inconclusive, Sm TGR inh 25µM
O=C(CCC(=O)N1CCN(c2ccccc2F)CC1)N1CCN(c2ccc(F)cc2)CC1	FMDV inh 22µM, HCV inh inconclusive, HCMV antiviral -62
CCN(C(=O)c1cc2c(s1)-c1ccccc1OC2)c1cccc(C(F)(F)F)c1	FMDV inh inconclusive (no result: HCV inh)
CCOc1ccc(/C(O)=C2/C(=O)C(=O)N(c3nc(C)c(C)s3)C2c2ccco2)cc1 (stereo unspecified)	Sm TGR inh inconclusive, HCMV antiviral -90.0 (no result: Vaccinia mCherry)
CCOc1cccc(N2C(=O)CC(NNC(=O)c3ccc(Br)o3)C2=O)c1 (stereo unspecified)	Sm TGR inh 25µM
CC(OC(=O)c1cccc(-n2cnnn2)c1)c1nc2ccccc2c(=O)[nH]1 (stereo unspecified)	FMDV inh inconclusive, HCMV antiviral -65 (no result: Vaccinia mCherry, Vaccinia Venus)
COc1ccc(NC(=O)C2Cc3ccccc3CN2C(=O)c2ccco2)cc1 (stereo unspecified)	Sm TGR inh inconclusive
COc1ccc(NC(=O)CCCSc2nc(-c3ccco3)cc(C(F)(F)F)n2)cc1OC	HCV inh 16µM
COC1CCCCC1NCCc1ccccc1 (stereo unspecified)	none
Cc1ccc(S(=O)(=O)NCCC(=O)Oc2ccc3ccc(=O)oc3c2)cc1	Sm TGR inh 16µM (no result: Vaccinia mCherry, Vaccinia Venus)
CC(=O)N[C@@H](CS)C(=O)O	HCV inh 10µM!
COc1ccccc1N1CCN(C(=O)CSc2nc3ccccc3c(=O)n2CC2CCCO2)CC1 (stereo unspecified)	none (no result: Vaccinia mCherry, Vaccinia Venus)
Cc1ccc(NC(=S)NC2CCSc3ccccc32)cc1 (stereo unspecified)	Vaccinia mCherry inconclusive, HCV inh inconclusive, HCMV antiviral inconclusive
COC(=O)C(Sc1ccc(Cl)cc1)C1SC(=S)N(Cc2ccccc2)C1=O (stereo unspecified)	FMDV inh 31.6µM (no result: Sm TGR inh, HCV inh)
CCOc1ccc(CNC(=O)c2cc3cc(S(=O)(=O)N4CCCCC4)ccc3n2C)cc1	FMDV inh inconclusive, HCMV antiviral -68 (no result: HCV inh)

Screens deposited in PubChem BioAssay by National Center for Advancing Translational Sciences (NCATS).
